Screening data deposited in PubChem by National Center for Advancing Translational Sciences (NCATS).
TDP1 cell noCPT: qHTS for Inhibitors of human tyrosyl-DNA phosphodiesterase 1 (TDP1): qHTS in cells in absence of CPT; DT40 Tdp1-/- hTDP1 cells, no CPT, ATP luminescence, 48 h; Potency, µM (doses to about 46.2 µM), inactives show at the top dose activity change, negative = growth inhibition, actives largely listed as inhibitors; actives 15% (n = 420,000); AID 686978, 2013; note: potency is the fitted concentration of half-maximal effect; nearly all actives have a fitted effect of over 55% in size
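Readout: luminescence from CellTiter-Glo after 30 min in the dark at RT. Cells: DT40 Tdp1-/- with stable hTDP1, 400/well. Exposure: compounds alone, ≥48 hr, 37 °C.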
ELG1 DNA repair: blocks ELG1-dependent DNA repair in HEK293T cells. HEK293T ELG1-luciferase reporter, luminescence, 16 h; DNA damage induced by 5-fluorouridine. Potency, µM (series often up to 46.1 µM), for the others: top-dose activity change, negative = inhibition, usual class: inhibitors. actives 2.3% (n = 330,000). AID 504467; note: potency is the fitted concentration of half-maximal effect; nearly all actives have a fitted effect of over 55% in size
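5-Fluorouridine DNA damage + compound/DMSO, 2,000 cells/well, 16 h, 37 °C/5% CO2. ONE-Glo, 30 min RT, luminescence. Readout = decrease in reporter signal.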
HT1080NT lethal: kills 2HG-producing HT-1080-NT fibrosarcoma cells. HT-1080-NT fibrosarcoma viability, CellTiter-Glo ATP luminescence, 48 h. Potency, µM (top dose mostly 46.1 µM), for inactives: at the top dose activity, negative = less viability, hits mostly cytotoxic. actives 1.6% (n = 360,000);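 note: NT is the 2HG producing partner of a matched IDH1 knockdown line; potency is the fitted concentration of half-maximal effect; 0% = DMSO-treated cells and -100% = media-only wells without cells; nearly all actives have a fitted effect of over 55% in size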
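Viability of the 2HG-overproducing fibrosarcoma line after 48 hours of compound exposure at 37 degrees C was determined by luminescence with CellTiter-Glo, and concentration-effect curves were then fitted and categorized.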
HT1080 IDH1KD tx: toxicity to HT-1080 IDH1 knockdown cells (counter line). HT-1080 IDH1 knockdown viability, ATP luminescence, 48 h. Potency, µM (highest dose often 46.1 µM), for the others: at the top dose activity, negative = toxicity, hits mostly cytotoxic. actives 2% (n = 360,000). AID 686971;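 note: potency is the fitted concentration of half-maximal effect; 0% = DMSO wells and -100% = cell-free medium wells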
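IDH1KD HT-1080 cells, 750/well, RPMI + 5% FBS; compound pinned after 2 h settling; 48 h, 37 °C; CellTiter-Glo luminescence; % activity normalised to DMSO and no-cell wells; curves fitted, classed by r2 and efficacy.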
TDP1 cell CPT: DT40-hTDP1 cell growth loss with CPT. chicken DT40 Tdp1-/-;hTDP1 cells + 20 nM CPT, ATP luminescence, 48 h. Potency, µM (doses to about 46.2 µM), for the others: at the top dose activity change, negative = growth inhibition, most hits filed as inhibitors. actives 12% (n = 420,000); note: potency is the fitted concentration of half-maximal effect; nearly all actives have a fitted effect of over 55% in size
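Cell growth measured by CellTiter-Glo luminescence after a minimum 48 h, 37 C compound exposure with 20 nM CPT in Tdp1-knockout DT40 cells stably expressing hTDP1, seeded 400/well; qHTS titration format.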
IL-1B inflam inh: inhibitors of inflammasome signaling (IL-1 beta secretion); THP-1 LPS/ATP IL-1B secretion, AlphaLISA, 16 h; active compounds read low; activity change, % at 57.5 µM; actives 4.7% (n = 360,000); AID 743279; in the data active = activity change below about -50%; inconclusive = mostly about -30% to -49%
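THP-1 cells pretreated 1 hr with compounds (up to 57.5 uM final), then stimulated with LPS (250 ng/mL final) plus ATP (1.25 mM final); secreted IL-1B measured by AlphaLISA after 16 hr, decreased signal indicating inhibition.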
* = called active by the depositor; ? = inconclusive; nt = no result given; [ ] = dose if it differs, or a comment. A selection: hits, their analogues and other compounds. The true share with any hit is near 19%. Unless noted, calls come from the whole dose curve; as a rule, active = well fitted curve in the direction sought with a large enough effect; inconclusive = small, poorly fitted or top-dose-only effect, or another doubt; inactive = no such curve, though single readings can be large; an effect the other way counts as inactive or inconclusive. Unless noted, % is set by controls: 0 for no effect and ±100 for the full control effect.

SMILES	TDP1 cell noCPT	ELG1 DNA repair	HT1080NT lethal	HT1080 IDH1KD tx	TDP1 cell CPT	IL-1B inflam inh
Cc1ccc(C(=O)NNc2nc3ccccc3nc2C(F)(F)F)cc1	23.1µM*	-13.0%	0.0%	-1.7%	?	1.9
Cc1ccccc1CS(=O)(=O)c1ccc(C(=O)N2CCOCC2)cc1[N+](=O)[O-]	11.6µM*	-3.6%	-0.4%	0.8%	?	-87.9*
COCCCn1c(C)cc(C(=O)COC(=O)CCc2nc3ccccc3c(=O)[nH]2)c1C	2.5%	?	10.2%	-2.2%	18.9%	-76.1*
Cc1[nH]c2c(F)cccc2c1CC(=O)NCCN1Cc2ccccc2OC(C)C1 (stereo unspecified)	-9.4%	nt	nt	nt	-9.0%[9.04 µM]	nt
CCn1ccnc1CN1CCCC(C(=O)c2ccc3cc(OC)ccc3c2)C1 (stereo unspecified)	4.61µM*	?	?	?	2.91µM*	-96.2*
O=C(Nc1ccc(OCC(=O)N2CCOCC2)cc1)c1cncc(Br)c1	?	9.2µM*	-8.0%	-8.0%	?	9.0
CCOC(=O)CSc1nc2ccccc2c(=O)n1CC1CCC(C(=O)NCc2ccco2)CC1 (stereo unspecified)	23.1µM*	-16.1%	-12.7%	2.4%	?	0.1
CCOc1ccc(CCN2C(=O)C(=O)N([C@@H](Cc3ccccc3)CN3CCC[C@H]3CN3C(=O)C(=O)NC[C@@H]3Cc3ccc(O)cc3)C[C@@H]2Cc2ccc(O)cc2)cc1	?	nt	-9.4%	-5.2%	?	-60.1*
O=C(NCc1ccccc1)C1c2ccccc2OCC(=O)N1Cc1ccccc1 (stereo unspecified)	11.6µM*	nt	-87.3%	?	?	-15.5
Cc1ccc(CNC(=O)c2ccc3c(=O)n4c(-c5ccc(C)cc5)csc4nc3c2)cc1	9.2µM*	2.7%	0.7%	2.0%	7.31µM*	18.4
Cc1[nH]n(-c2ccccc2)c(=O)c1/C=N/NC(=O)COc1ccccc1[N+](=O)[O-]	4.61µM*	1.6%	?	?	5.8µM*	208.7
Cc1ccc2occ(-c3cc(-c4ccccc4)nc4c3COc3ccccc3-4)c(=O)c2c1	?	nt	nt	nt	-28.1%	nt
O=C(NCC(O)c1ccc([N+](=O)[O-])cc1)C1=COCCO1 (stereo unspecified)	-0.8%	0.0%	11.9%	-9.4%	2.5%	-6.5
O=C(NCC1CCN(C(=O)c2ccc([N+](=O)[O-])cc2)CC1)C(=O)Nc1ccccc1	20.6µM*	?	20.1%	11.1%	?	20.0
COc1ccccc1OCc1ccc(C(=O)N2N=C(C(F)F)CC2(O)C(F)F)o1 (stereo unspecified)	-27.1%	9.6%	4.9%	7.2%	3.9%	-3.6
COc1cc2c(cc1OC)C(COc1ccc3c(C)cc(=O)oc3c1)N(C(=O)c1cccc(C)c1)CC2 (stereo unspecified)	6.51µM*	nt	nt	nt	?	nt
O=C1N=C(N2CCCCC2)S/C1=C\c1ccccc1F	?	?	2.3%	-3.1%	7.0%	-64.3*
Cc1cc2c(=O)n(C)c(SCC(=O)Nc3cccc(O)c3)nc2s1	-29.4%	0.1%	-9.5%	-6.2%	?	13.1
c1ccc(COc2ccc(-c3cc4nc(NCc5ccc6c(c5)OCO6)ccn4n3)cc2)cc1	7.31µM*	nt	-19.2%	?	18.4µM*	44.9
Oc1ccc2ccccc2c1CNc1ccccn1	0.0%	-12.7%	5.5%	13.1%	-7.7%	-5.5
CCN(CC)C(=O)c1cccc(-c2csc(C(C)(NC(C)=O)c3ccc(OC)cc3)n2)c1 (stereo unspecified)	13µM*	nt	4.2%	0.2%	?	-14.9
COc1ccc(-c2csc3ncnc(N4CCN(c5ccccc5)CC4)c23)cc1	?	?	-20.2%	?	?	-22.1
O=C(Nc1cccc(C(=O)N2CCCCC2)c1)c1ccccc1	-2.0%	nt	?	5.7%	3.8%	-0.8
CCC(=O)C1=C(c2ccccc2)N(C(=O)CC)n2c(nnc2-c2ccccc2)S1	-20.1%	nt	nt	nt	?	nt
O=C(c1cccc(F)c1)N1CCC2(CC1)CN(c1ccccn1)C2	?	nt	nt	nt	14.6µM*	nt
SMILES	TDP1 cell noCPT	ELG1 DNA repair	HT1080NT lethal	HT1080 IDH1KD tx	TDP1 cell CPT	IL-1B inflam inh
COc1cc(C)ccc1OCCSc1nc2ccc(NC(=O)c3ccccc3F)cc2s1	-18.2%	nt	nt	nt	?	nt
COc1ccc(CNC(=O)C2CCN(S(=O)(=O)c3cccc4nonc34)CC2)cc1	-0.1%	0.9%	8.7%	5.8%	4.2%	8.5
O=C(c1cccc(Cl)c1)N1CCN(CCCc2ccccc2)CC1	-10.1%	5.4%	8.4%	8.2%	-28.3%	-2.1
Cc1ccc(S(=O)(=O)N2CCCCC2)cc1NS(=O)(=O)c1ccc(Cl)c(C(=O)O)c1	0.9%	14.6%	5.3%	-0.1%	5.4%	9.4
CCCCCOc1ccc(C(=O)NCC(=O)NCC(=O)OCC)cc1	20.6µM*	?	?	?	18.4µM*	31.1
COc1ccccc1OCCSc1nc(-c2ccc(C(C)(C)C)cc2)nc2cc(=O)[nH]n12	?	nt	nt	nt	13µM*	nt
COc1cccc(S(=O)(=O)Nc2ccc3c(c2)C(=O)N(C)C[C@H](OC)[C@H](C)CN(Cc2ccccc2F)[C@@H](C)CO3)c1	8.2µM*	nt	?	?	9.2µM*	?
CN(C)c1ccc(-n2cccc2)cc1	-14.4%	?	6.6%	11.9%	16.5%	0.5
COc1cccc(-c2cc(C(F)(F)F)n3ncc(C(=O)OC(C)C)c3n2)c1	-9.4%	nt	nt	nt	-16.0%	nt
CS(=O)(=O)c1cc(C(=O)O)cc(NCc2ccccc2)c1Oc1ccccc1	?	nt	8.1%	5.3%	-19.4%	9.3
CN(C)C(CNC(=O)c1cccc(S(=O)(=O)N2CC3(C)CC2CC(C)(C)C3)c1)c1ccco1 (stereo unspecified)	16.4µM*	?	-1.2%	2.6%	?	-6.1
COC(=O)c1ccc(NC(=O)CC2C(=O)N(c3ccccc3)C(=O)N2C2CCCC2)cc1 (stereo unspecified)	16.4µM*	nt	nt	nt	?	nt
Cc1ccccc1NC(=O)c1cccc(S(=O)(=O)Oc2ccc([N+](=O)[O-])cc2)c1	?	9.2%	-5.8%	0.0%	?	-58.4*
CCn1c(CNC(=O)COc2ccc(C(C)C)cc2)nnc1SCC(=O)NC1CCCCC1C (stereo unspecified)	?	16.4µM*	-1.6%	-18.1%	?	15.8
